Results published in PubChem BioAssay (NCATS).
Values joined by “and” are separate entries in the source; they are usually repeats but may differ in a detail not shown here. Equal entries are not always repeated. Inconclusive results are not listed. Values without a mark were called inactive. Active and inactive are the calls of the source. Calls come from the whole dose curve; as a rule, active = well fitted cell-killing curve with a large enough effect; inconclusive = small, poorly fitted or top-dose-only effect; inactive = flat fitted curve, though single readings scatter.

Experiments:
[1] = Cellular viability qHTS for adrenocortical cancer (ACC) cell line SW-13 (AID 1963989); details: SW-13 ACC cells viability, CellTiter-Glo, 48 h; activity (max response): stronger effect = lower value; note: nearly all actives have a fitted effect of over 65% in size;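 for activity (max response): cells grown in serum-free medium with ITS supplement; % is set by controls: 0 for no effect and ±100 for the full control effect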
How it was run: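 48 h treatment, SW-13 in ITS/DMEM serum-free; doses up to 46 uM; readout CellTiter-Glo luminescence; curve fit four-parameter logistic.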

[2] = Cellular viability qHTS for adrenocortical cancer (ACC) cell line NCI-H295R (AID 1963990); details: CellTiter-Glo ATP luminescence, 48 h; series mostly up to 46.1 µM; note: nearly all actives have a fitted effect of over 60% in size
How it was run: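 Compound titrations (up to 46 uM final) are applied to NCI-H295R cultures for 48 h at 37C. Viable cell number is estimated by CellTiter-Glo signal, normalised to DMSO and doxorubicin controls.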
Potency is the fitted concentration of half-maximal effect.

In the case of `Cc1cccc(Cc2cnc[nH]2)c1C`, the activity (max response) [1] is reported as -10.7% and the Potency [2] is reported as “inactive”.

With `N#CC(C#N)=Cc1ccc(O)c(O)c1` the activity (max response) [1] was 13.2% and the Potency [2] was “inactive”.

For `O=c1c(C2CC(c3ccc(-c4ccc(Br)cc4)cc3)Cc3ccccc32)c(O)sc2ccccc12` (centres undefined), the Potency [1] was 5.8 µM (active) and the Potency [2] was 7.31 µM (active).

With `CNCC(=O)c1ccc(O)c(O)c1` the activity (max response) [1] was 2.58% and the Potency [2] was “inactive”.

With `COc1nn(CSP(=S)(OC)OC)c(=O)s1` the Potency [1] was 31.6 µM (active) and the Potency [2] was 25.1 µM (active).

With `CC(C)[N+](C)(CCC(C(N)=O)(c1ccccc1)c1ccccc1)C(C)C` the activity (max response) [1] was 1.8% and the Potency [2] was “inactive”.

In the case of `O=C1OC(CCN2CCCCC2)OC1(c1ccccc1)c1ccccc1` (centres undefined), the activity (max response) [1] is reported as 2.23% and the Potency [2] is reported as 25.9 µM (active).

In the case of `CN1C(=O)CN=C(c2ccccc2)c2cc(Cl)ccc21`, the activity (max response) [1] is reported as 0.469% and the Potency [2] is reported as “inactive”.

With `C[C@]12CC[C@H](O)CC1=CC[C@@H]1[C@@H]2CC[C@]2(C)C(=O)CC[C@@H]12` the activity (max response) [1] was 3.86% and -7.41% and the Potency [2] was “inactive”.

In the case of `c1cc2ccc3cccc4ccc(c1)c2c34`, the activity (max response) [1] is reported as -9.29% and the Potency [2] is reported as “inactive”.

With `CN1CC[C@]23c4c5ccc(O)c4O[C@H]2[C@@H](O)CC[C@H]3[C@H]1C5` the activity (max response) [1] was -1.35% and the Potency [2] was “inactive”.

With `C[C@]12CCC(=O)C(O)=C1CC[C@@H]1[C@@H]2CC[C@]2(C)C(=O)CC[C@@H]12` the activity (max response) [1] was 4.45% and 4.46% and the Potency [2] was “inactive”.

In the case of `CN[C@@H]1C[C@H]2O[C@@](C)([C@@H]1OC)n1c3ccccc3c3c4c(c5c6ccccc6n2c5c31)C(=O)NC4`, the Potency [1] is reported as 0.1 µM (active) and the Potency [2] is reported as 0.282 µM (active).

In the case of `c1ccc(CN2CCNCC2)cc1`, the activity (max response) [1] is reported as -9.53% and the Potency [2] is reported as “inactive”.

With `O=C1NCN(c2ccccc2)C12CCN(CC1COc3ccccc3O1)CC2` (centres undefined) the activity (max response) [1] was -9.54% and the Potency [2] was “inactive”.

For `CC(C)=CCN1CC[C@@]2(C)c3cc(O)ccc3C[C@@H]1[C@@H]2C`, the Potency [1] was 39.8 µM (active) and the Potency [2] was 31.6 µM (active).

With `CCCOC(=O)Cc1ccc(OCC(=O)N(CC)CC)c(OC)c1` the activity (max response) [1] was 10.7% and the Potency [2] was “inactive”.

For `CN(C)CCc1c[nH]c2ccc(O)cc12`, the activity (max response) [1] was 2.14% and the Potency [2] was “inactive”.

For `CCC1(CCC(C)C)C(=O)NC(=O)NC1=O`, the activity (max response) [1] was 0.531% and the Potency [2] was “inactive”.

With `C[C@H](CN1CCOCC1)C(C(=O)N1CCCC1)(c1ccccc1)c1ccccc1` the activity (max response) [1] was -12.8% and the Potency [2] was “inactive”.

For `CC(C)=CCOc1c2occc2cc2ccc(=O)oc12`, the activity (max response) [1] was -12.5% and the Potency [2] was “inactive”.

For `CC(=O)[O][Hg][c]1ccccc1`, the Potency [1] was 1.3 µM (active) and the Potency [2] was 1.46 µM (active).

In the case of `Cc1c(Cl)c(=O)oc2cc(OP(=O)(OCCCl)OCCCl)ccc12`, the activity (max response) [1] is reported as -15.3% and the Potency [2] is reported as “inactive”.

For `Nc1ccc(N)cc1`, the activity (max response) [1] was 5.64% and the Potency [2] was “inactive”.

For `Nc1c(Cl)c(Cl)c(Cl)c(Cl)c1Cl`, the activity (max response) [1] was -9.89% and the Potency [2] was “inactive”.

In the case of `C=CC(=O)NCNC(=O)C=C`, the activity (max response) [1] is reported as -0.888% and the Potency [2] is reported as “inactive”.

For `Clc1ccc(CSC(Cn2ccnc2)c2ccc(Cl)cc2Cl)cc1` (centres undefined), the Potency [1] was 8.2 µM (active) and the Potency [2] was 4.11 µM (active).
